Key:
[1] = molecular target: High affinity nerve growth factor receptor (Homo sapiens) (UniProt P04629); conditions: at 1 µM;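 note: each value is the mean percent inhibition of TRKA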
[2] = molecular target: BDNF/NT-3 growth factors receptor (Homo sapiens) (UniProt Q16620); conditions: at 0.1 µM
[3] = molecular target: BDNF/NT-3 growth factors receptor (Homo sapiens) (UniProt Q16620); conditions: at 1 µM
[4] = molecular target: NT-3 growth factor receptor (Homo sapiens) (UniProt Q16288); conditions: at 0.1 µM
[5] = molecular target: NT-3 growth factor receptor (Homo sapiens) (UniProt Q16288); conditions: at 1 µM
[6] = molecular target: T1, Tyrosine-protein kinase TXK (Homo sapiens) (UniProt P42681); conditions: at 0.1 µM
T1 sequence (whole entry): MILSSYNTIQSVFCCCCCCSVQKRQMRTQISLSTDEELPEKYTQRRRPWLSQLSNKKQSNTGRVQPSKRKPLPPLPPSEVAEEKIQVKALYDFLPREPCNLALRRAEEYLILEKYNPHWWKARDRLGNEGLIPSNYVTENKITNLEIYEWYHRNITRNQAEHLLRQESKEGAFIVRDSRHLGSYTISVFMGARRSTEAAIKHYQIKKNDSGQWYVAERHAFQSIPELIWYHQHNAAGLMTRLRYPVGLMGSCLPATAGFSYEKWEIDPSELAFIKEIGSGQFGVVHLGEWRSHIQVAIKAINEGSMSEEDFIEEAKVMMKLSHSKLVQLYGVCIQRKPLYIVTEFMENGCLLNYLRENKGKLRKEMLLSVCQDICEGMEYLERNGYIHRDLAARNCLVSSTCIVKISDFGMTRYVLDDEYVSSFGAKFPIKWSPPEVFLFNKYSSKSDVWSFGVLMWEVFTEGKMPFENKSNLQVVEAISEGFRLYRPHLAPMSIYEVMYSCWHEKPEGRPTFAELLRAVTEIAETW

[7] = molecular target: T1, Tyrosine-protein kinase TXK (Homo sapiens); conditions: at 1 µM
[8] = molecular target: Non-receptor tyrosine-protein kinase TYK2 (Homo sapiens) (UniProt P29597); conditions: at 0.1 µM;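 note: each value is a mean of the inhibition readings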
[9] = molecular target: T2, Dual specificity protein kinase TTK (Homo sapiens) (UniProt P33981); conditions: at 1 µM;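 note: reported figures are mean TTK inhibition at 1 µM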
T2 sequence (whole entry): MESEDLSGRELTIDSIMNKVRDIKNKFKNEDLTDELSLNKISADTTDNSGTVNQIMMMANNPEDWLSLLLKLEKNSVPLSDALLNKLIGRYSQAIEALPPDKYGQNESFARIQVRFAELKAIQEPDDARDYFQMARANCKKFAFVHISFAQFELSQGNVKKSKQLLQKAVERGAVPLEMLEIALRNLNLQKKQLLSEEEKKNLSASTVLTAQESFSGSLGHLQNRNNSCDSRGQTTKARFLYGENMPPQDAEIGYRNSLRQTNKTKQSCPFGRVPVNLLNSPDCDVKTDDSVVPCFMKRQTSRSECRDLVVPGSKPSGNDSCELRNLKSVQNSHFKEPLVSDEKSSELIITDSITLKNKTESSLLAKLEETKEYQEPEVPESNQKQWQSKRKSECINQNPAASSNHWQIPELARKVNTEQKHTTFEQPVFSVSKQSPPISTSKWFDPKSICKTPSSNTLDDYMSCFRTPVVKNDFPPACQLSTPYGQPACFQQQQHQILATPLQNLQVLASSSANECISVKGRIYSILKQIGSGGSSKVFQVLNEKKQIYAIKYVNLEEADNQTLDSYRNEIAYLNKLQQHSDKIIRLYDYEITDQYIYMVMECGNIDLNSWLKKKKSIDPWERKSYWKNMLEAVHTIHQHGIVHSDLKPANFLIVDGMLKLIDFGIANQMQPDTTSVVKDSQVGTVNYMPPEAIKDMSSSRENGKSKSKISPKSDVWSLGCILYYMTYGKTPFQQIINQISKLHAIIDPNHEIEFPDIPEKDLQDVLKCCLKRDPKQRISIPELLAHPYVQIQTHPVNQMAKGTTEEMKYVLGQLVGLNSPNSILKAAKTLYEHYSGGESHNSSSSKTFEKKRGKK

[10] = molecular target: T3, Aurora kinase A (Homo sapiens) (UniProt O14965); conditions: at 0.1 µM
T3 sequence (whole entry): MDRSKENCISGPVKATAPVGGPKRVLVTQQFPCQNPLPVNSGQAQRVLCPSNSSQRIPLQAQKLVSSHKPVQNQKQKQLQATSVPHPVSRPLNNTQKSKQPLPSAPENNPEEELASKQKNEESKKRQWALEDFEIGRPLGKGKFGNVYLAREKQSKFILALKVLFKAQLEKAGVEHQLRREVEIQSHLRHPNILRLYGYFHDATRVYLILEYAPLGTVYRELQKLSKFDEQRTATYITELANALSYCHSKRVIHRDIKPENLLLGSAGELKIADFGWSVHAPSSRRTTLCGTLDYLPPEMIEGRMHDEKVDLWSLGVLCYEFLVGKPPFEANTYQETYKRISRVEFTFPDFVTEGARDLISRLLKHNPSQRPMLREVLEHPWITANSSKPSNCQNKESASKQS

[11] = molecular target: T3, Aurora kinase A (Homo sapiens); conditions: at 1 µM
[12] = molecular target: Aurora kinase B (Homo sapiens) (UniProt Q96GD4); conditions: at 0.1 µM
[13] = molecular target: Aurora kinase B (Homo sapiens) (UniProt Q96GD4); conditions: at 1 µM
[14] = molecular target: T4, Aurora kinase C (Homo sapiens) (UniProt Q9UQB9); conditions: at 0.1 µM
T4 sequence (whole entry): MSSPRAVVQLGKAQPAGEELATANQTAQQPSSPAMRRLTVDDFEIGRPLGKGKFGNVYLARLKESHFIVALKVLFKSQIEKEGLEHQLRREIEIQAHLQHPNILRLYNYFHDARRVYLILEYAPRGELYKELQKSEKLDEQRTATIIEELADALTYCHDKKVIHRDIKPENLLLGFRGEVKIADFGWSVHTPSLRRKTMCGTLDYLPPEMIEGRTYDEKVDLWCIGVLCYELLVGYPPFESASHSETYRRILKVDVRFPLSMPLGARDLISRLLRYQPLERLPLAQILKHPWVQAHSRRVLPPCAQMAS

[15] = molecular target: T4, Aurora kinase C (Homo sapiens); conditions: at 1 µM
[16] = molecular target: Serine/threonine-protein kinase 10 (Homo sapiens) (UniProt O94804); conditions: at 0.1 µM
[17] = molecular target: Serine/threonine-protein kinase 10 (Homo sapiens) (UniProt O94804); conditions: at 1 µM
[18] = molecular target: T5, Mitogen-activated protein kinase kinase kinase kinase 2 (Homo sapiens) (UniProt Q12851); conditions: at 0.1 µM
T5 sequence (whole entry): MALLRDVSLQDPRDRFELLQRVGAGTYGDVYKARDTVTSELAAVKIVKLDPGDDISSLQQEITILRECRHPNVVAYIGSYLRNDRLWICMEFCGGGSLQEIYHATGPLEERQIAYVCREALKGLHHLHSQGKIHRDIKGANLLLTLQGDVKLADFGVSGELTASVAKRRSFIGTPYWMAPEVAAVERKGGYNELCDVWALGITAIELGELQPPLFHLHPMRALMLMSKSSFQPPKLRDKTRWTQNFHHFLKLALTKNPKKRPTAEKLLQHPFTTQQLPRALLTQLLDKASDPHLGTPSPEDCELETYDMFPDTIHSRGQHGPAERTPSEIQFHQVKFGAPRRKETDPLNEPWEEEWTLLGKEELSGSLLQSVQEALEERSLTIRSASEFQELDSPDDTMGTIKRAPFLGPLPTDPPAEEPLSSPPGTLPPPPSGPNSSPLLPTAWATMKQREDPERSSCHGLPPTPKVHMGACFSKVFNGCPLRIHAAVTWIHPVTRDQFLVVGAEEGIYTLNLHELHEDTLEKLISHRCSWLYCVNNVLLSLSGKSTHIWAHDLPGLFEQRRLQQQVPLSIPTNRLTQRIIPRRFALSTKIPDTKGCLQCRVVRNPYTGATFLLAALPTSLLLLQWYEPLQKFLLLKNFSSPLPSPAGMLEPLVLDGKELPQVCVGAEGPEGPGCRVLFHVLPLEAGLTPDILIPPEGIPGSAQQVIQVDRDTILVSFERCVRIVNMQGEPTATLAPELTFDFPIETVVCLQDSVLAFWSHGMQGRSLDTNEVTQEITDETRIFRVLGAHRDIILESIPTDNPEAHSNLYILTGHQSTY

[19] = molecular target: T5, Mitogen-activated protein kinase kinase kinase kinase 2 (Homo sapiens); conditions: at 1 µM
[20] = molecular target: Mitogen-activated protein kinase kinase kinase kinase 4 (Homo sapiens) (UniProt O95819); conditions: at 0.1 µM
Sequence of Mitogen-activated protein kinase kinase kinase kinase 4 (Homo sapiens) (O95819 2-1239 limits assumed): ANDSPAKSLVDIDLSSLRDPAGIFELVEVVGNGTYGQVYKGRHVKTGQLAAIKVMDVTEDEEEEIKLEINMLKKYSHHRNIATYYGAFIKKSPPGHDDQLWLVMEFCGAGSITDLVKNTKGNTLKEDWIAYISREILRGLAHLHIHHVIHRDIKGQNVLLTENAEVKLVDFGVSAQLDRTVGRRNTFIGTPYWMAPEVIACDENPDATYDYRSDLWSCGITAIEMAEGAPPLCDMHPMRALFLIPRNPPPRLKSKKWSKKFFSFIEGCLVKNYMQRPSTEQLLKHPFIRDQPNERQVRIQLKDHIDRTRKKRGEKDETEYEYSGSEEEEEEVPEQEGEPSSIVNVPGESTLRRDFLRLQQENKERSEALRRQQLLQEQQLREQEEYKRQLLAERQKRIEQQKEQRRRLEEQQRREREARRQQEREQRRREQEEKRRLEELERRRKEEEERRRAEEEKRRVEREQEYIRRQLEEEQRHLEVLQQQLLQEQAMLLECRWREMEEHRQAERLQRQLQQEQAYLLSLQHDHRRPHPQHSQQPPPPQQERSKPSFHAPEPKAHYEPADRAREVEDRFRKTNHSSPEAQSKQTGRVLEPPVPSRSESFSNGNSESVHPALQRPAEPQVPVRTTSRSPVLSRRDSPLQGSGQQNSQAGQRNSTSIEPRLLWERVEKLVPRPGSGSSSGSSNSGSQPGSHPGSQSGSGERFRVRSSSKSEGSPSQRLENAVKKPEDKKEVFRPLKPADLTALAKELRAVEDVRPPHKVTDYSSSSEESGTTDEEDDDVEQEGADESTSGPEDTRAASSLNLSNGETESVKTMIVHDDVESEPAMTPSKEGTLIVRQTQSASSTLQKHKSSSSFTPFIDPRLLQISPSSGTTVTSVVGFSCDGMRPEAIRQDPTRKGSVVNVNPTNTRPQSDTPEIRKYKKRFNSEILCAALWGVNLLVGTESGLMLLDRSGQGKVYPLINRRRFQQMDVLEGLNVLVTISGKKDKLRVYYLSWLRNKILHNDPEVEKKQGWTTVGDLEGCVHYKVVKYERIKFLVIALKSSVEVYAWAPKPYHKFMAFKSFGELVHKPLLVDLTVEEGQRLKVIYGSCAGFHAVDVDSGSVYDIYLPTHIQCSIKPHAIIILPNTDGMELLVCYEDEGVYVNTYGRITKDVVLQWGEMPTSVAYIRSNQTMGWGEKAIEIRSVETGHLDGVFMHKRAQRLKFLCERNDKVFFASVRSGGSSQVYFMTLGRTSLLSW

Sequence of High affinity nerve growth factor receptor (Homo sapiens) (P04629 33-796 limits assumed): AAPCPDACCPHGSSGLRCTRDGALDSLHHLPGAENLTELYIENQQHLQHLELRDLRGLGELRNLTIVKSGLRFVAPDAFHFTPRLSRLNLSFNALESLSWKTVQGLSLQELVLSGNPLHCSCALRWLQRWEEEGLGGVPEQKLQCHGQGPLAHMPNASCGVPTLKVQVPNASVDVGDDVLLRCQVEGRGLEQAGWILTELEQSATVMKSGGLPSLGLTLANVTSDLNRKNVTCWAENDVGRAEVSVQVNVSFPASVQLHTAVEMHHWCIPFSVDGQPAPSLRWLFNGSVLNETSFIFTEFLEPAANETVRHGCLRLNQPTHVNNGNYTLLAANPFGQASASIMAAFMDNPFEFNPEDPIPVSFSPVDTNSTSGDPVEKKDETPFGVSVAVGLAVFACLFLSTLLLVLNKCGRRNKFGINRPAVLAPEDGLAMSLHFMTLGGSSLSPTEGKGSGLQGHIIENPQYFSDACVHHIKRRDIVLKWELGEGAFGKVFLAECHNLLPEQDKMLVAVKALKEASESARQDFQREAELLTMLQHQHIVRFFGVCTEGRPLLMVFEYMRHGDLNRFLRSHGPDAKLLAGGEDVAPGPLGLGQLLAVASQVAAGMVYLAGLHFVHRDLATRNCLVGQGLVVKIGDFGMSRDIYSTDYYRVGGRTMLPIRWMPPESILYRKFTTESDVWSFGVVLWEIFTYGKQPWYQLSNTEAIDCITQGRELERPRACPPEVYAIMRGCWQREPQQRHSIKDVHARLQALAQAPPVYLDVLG
Sequence of Serine/threonine-protein kinase 10 (Homo sapiens) (O94804 whole entry, looked up): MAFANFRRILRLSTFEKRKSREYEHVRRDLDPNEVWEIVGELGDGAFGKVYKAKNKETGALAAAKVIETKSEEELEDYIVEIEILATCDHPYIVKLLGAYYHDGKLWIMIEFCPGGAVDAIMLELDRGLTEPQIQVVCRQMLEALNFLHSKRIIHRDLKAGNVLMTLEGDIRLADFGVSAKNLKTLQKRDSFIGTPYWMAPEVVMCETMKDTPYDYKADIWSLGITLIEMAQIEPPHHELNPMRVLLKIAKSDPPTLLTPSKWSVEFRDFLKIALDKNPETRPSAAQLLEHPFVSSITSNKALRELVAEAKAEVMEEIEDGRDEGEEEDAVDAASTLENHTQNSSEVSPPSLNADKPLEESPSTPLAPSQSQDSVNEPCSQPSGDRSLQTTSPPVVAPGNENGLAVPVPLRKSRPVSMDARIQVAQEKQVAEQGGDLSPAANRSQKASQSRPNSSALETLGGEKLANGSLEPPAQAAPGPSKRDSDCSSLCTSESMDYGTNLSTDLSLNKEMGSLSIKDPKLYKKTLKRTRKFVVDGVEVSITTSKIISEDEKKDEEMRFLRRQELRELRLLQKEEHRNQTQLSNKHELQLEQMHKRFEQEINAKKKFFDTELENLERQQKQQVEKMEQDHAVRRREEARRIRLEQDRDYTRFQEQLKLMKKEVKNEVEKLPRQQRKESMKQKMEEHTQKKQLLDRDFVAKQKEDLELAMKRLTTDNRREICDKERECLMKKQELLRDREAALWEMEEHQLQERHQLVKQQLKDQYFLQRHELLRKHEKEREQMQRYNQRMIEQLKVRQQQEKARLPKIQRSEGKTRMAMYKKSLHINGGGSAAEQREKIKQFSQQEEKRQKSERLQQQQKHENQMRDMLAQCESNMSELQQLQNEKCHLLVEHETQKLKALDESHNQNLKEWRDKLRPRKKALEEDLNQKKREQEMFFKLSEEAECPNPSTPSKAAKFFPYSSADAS
Sequence of Non-receptor tyrosine-protein kinase TYK2 (Homo sapiens) (P29597 whole entry): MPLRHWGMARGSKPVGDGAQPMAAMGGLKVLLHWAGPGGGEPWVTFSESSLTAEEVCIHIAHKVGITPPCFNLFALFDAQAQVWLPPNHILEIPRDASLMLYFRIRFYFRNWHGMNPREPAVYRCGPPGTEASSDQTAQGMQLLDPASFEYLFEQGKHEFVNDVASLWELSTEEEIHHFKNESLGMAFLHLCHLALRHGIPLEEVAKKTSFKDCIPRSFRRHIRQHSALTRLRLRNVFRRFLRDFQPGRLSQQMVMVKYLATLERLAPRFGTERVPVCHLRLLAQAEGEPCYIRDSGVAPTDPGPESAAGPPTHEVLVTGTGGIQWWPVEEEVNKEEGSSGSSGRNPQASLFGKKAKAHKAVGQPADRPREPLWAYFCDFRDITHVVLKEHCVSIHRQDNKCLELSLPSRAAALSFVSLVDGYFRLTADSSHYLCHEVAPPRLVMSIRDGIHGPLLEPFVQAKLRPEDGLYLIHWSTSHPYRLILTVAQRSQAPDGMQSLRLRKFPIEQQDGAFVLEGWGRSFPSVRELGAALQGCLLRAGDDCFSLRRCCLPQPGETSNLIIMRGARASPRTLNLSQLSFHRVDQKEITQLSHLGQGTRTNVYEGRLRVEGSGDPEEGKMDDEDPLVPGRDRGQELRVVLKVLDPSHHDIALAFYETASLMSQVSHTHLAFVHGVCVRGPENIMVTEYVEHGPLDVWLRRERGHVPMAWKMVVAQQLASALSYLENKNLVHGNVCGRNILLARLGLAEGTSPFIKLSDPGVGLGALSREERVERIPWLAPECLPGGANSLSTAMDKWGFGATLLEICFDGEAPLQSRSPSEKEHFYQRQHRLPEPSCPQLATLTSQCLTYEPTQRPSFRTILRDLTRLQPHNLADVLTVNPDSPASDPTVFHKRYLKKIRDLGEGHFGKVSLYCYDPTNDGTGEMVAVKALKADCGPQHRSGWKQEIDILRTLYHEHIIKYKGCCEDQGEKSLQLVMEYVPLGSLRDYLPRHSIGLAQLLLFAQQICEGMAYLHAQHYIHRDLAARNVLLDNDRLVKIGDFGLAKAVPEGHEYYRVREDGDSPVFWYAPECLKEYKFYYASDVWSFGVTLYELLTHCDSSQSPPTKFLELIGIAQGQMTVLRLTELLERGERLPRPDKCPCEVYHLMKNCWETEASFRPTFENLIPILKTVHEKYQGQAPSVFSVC
Sequence of NT-3 growth factor receptor (Homo sapiens) (Q16288 32-839 limits assumed): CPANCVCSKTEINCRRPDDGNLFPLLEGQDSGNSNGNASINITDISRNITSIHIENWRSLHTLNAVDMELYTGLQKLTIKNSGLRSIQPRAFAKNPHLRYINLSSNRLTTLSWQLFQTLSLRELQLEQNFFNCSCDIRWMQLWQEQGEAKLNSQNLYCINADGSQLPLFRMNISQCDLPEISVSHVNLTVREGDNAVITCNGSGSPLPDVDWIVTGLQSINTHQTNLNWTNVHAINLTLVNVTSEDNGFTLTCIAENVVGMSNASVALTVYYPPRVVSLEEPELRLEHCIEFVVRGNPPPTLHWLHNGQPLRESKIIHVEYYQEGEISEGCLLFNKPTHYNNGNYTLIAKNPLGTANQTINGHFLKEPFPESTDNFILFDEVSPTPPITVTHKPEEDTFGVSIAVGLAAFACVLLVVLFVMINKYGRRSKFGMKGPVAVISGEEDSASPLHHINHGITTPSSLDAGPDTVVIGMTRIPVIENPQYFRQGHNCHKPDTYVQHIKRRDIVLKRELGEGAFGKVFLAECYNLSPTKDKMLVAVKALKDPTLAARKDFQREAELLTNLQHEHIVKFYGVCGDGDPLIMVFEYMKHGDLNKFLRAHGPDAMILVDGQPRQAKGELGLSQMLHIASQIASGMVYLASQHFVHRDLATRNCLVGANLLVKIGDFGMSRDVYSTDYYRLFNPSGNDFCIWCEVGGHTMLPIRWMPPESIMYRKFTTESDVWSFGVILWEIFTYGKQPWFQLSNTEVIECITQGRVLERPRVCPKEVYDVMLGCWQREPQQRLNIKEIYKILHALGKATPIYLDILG

SMILES | inhibition [1] | inhibition [2] | inhibition [3] | inhibition [4] | inhibition [5] | inhibition [6] | inhibition [7] | inhibition [8] | inhibition [9] | inhibition [10] | inhibition [11] | inhibition [12] | inhibition [13] | inhibition [14] | inhibition [15] | inhibition [16] | inhibition [17] | inhibition [18] | inhibition [19] | inhibition [20]
c1ccc(-c2nc3n(c2-c2ccc4c(c2)OCO4)CCC3)nc1 | 2.69% | -0.27% | 2.27% | -0.01% | 3.2% | 1.77% | 1.77% | -1.06% | 0.07% | 0.45% | 2.32% | 1.52% | 2.28% | 0.37% | -3.23% | -0.05% | 3.42% | 2.19% | 2.78% | 2.84%
CCN(CC)S(=O)(=O)c1ccc(OC)c(Nc2ncc(-c3ccccc3)o2)c1 | 41.5% | 5.72% | 41.5% | 4.27% | 35.2% | 3.92% | 24.9% | -1.59% | 8.57% | 1.61% | 13.9% | 1.33% | 4.64% | 2.12% | -4.34% | 2.55% | 8.37% | 1.18% | 1.77% | 2.08%
CC1=C(C(=O)Nc2cc(Cl)c3[nH]ncc3c2)C(c2ccc(C(F)(F)F)cc2)CC(=O)N1 (stereo not given) | 2.71% | 2.52% | 3.55% | 3.39% | 6.01% | 2.42% | 1.68% | -1.59% | 5.07% | 3.11% | 16.6% | 2.95% | 10% | 0.68% | 7.15% | 6.25% | 7.45% | 2% | 3.92% | 2.89%
COC(=O)Nc1nc2ccc(S(=O)(=O)c3ccc(NC(=O)Nc4cc(C(F)(F)F)ccc4F)cc3)cc2[nH]1 | 2.05% | 0.88% | 3.21% | 1.98% | 3.91% | 2.55% | 4.65% | -1.55% | 10.5% | 3.13% | 8.25% | 3.7% | 7.15% | 0.87% | 14.1% | 3.49% | 10.6% | -0.09% | 1.67% | 2.49%
COc1ccc2[nH]c3c4[nH]c5ccc(OC)cc5c4c4c(c3c2c1)C(=O)NC4=O | 16.6% | 7.79% | 33.9% | 8.83% | 41.5% | 2.51% | 14.6% | -2.11% | 34.6% | 7.28% | 68.8% | 20.7% | 66.9% | 12.4% | 86.8% | 9.72% | 40.2% | 2.06% | 12.1% | 84.6%
Cc1ccc2c(-c3ccnc(Nc4ccccc4)n3)c(-c3ccc(F)cc3)nn2n1 | 31.6% | 5.12% | 20.2% | 4.3% | 11.8% | 8.09% | 31.4% | -4.65% | 6.11% | 3.75% | 16.4% | -4.16% | 12.9% | 2.67% | 25.2% | 7.71% | 22.8% | 0.67% | 3.98% | 12.3%
CCOc1ccc2c(-c3ccnc(Nc4cccc(C(F)(F)F)c4)n3)cnn2n1 | 0.26% | 0.03% | 2.11% | 0.07% | 3.18% | -0.13% | 3.47% | -0.74% | 4.11% | 1.41% | 7.68% | 6.17% | 9.87% | 2.6% | 12.5% | 4.81% | 12.9% | 0.42% | 6.12% | 0.65%
CS(=O)(=O)CCNCc1coc(-c2ccc3ncnc(Nc4ccc(OCc5ccccc5)cc4)c3c2)c1 | 4.8% | 2% | 4.13% | 2.96% | 4.88% | 4.16% | 3.86% | 1.95% | 2.54% | 2.4% | 4.78% | 1.47% | 9.78% | 1.46% | 8.58% | 8.03% | 6.21% | 0.9% | 3.83% | 3.41%
COc1ccc(-c2cc3c(N)ncnc3o2)cc1 | 2.94% | -0.36% | 1.81% | 0.53% | 0.25% | 0.91% | 2.2% | -0.95% | 0.09% | 0.51% | 1.33% | -0.85% | 11.7% | 1.13% | 16.7% | -1.35% | 0.33% | 2.31% | 4.72% | 2%
FC(F)(F)c1cccc(-c2nn3ncccc3c2-c2ccnc(Nc3ccc4c(c3)OCCO4)n2)c1 | 3.48% | 1.94% | 3.39% | 0.62% | 3.72% | 3.11% | 9% | -2.27% | 14.6% | 2.64% | 24.7% | 4.28% | 12.4% | 1.81% | 19.9% | 3.84% | 19.8% | 1.35% | 12.2% | 7.12%
CCn1cc(-c2ccnc3[nH]ccc23)c(-c2cccc(NC(=O)Nc3ccc(OCc4ccccc4)cc3)c2)n1 | -2.6% | -2.42% | -0.53% | -0.62% | 8.83% | -1.03% | 1.79% | 0.94% | 3.41% | 2.05% | 7.41% | 2.62% | 14.1% | 0.13% | 19.5% | 2.56% | 7.07% | 0.73% | 10.4% | 1.57%
CNC(=O)c1cncc(/C=C/c2ccccc2Cl)c1 | -0.75% | -1.43% | 2.71% | -1.83% | 3.94% | 4.15% | 16% | 2.63% | 5.89% | 1.14% | 12% | 2.57% | 7.3% | 5.27% | -3.84% | 3.92% | 8.22% | 1.8% | 2.04% | 2.52%

Source: ChEMBL document CHEMBL1961873, “Compounds: GSK PKIS; Assays: Nanosyn kinase panel” (2012)
